# In PubChem BioAssay (NCATS):
# Values joined by “and” are separate entries in the source; they are usually repeats but may differ in a detail not shown here. Identical values can stand only once. Records with an inconclusive call do not appear. Values without a mark were called inactive. Active and inactive are the calls of the source. The call rests on the fitted dose curve; in most records, active means well fitted inhibition curve with a large enough effect; inconclusive means small, poorly fitted or top-dose-only effect; inactive means flat fitted curve, though single readings scatter.
# Experiments:
# CRL-7250 = normal cell line; experiment: Cytotoxic Profiling of Annotated Libraries Using Quantitative High-Throughput Screening (AID 1296008); conditions: Five cell lines viability, CellTiter-Glo ATP luminescence, 48-72 h; max response: stronger effect = lower value; on max response: on the % scale 0 is the no-effect control and ±100 the full control effect
# Procedure, shortened: (§1)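 Cytotoxicity was measured as CellTiter-Glo ATP luminescence, read after 10 min at room temperature. Compound treatment of the cells lasted 48 or 72 hr at 37 degrees Celsius in a qHTS format.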
# HEK293 = experiment: as above; conditions: Five cell lines viability, CellTiter-Glo ATP luminescence, 48-72 h; max response: stronger effect = lower value
# Procedure, shortened: as §1
# HaCat = experiment: as above; conditions: Five cell lines viability, CellTiter-Glo ATP luminescence, 48-72 h; max response: stronger effect = lower value
# Procedure, shortened: as §1
# PC26 = experiment: qHTS profiling for inhibitors of Plasmodium falciparum proliferation (AID 504749); conditions: P. falciparum in erythrocytes, SYBR Green DNA, 72 h; series mostly up to 28.7 µM
# Procedure, shortened: (§2)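 In a 72 h erythrocytic culture (37 C, humidified, 5% CO2) at 2.5% hematocrit and 0.3% starting parasitemia, compounds were tested; SYBR Green I in detergent lysis buffer stained parasite DNA overnight.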
# PC49 = experiment: as above; conditions: P. falciparum in erythrocytes, SYBR Green DNA, 72 h; series mostly up to 28.7 µM
# Procedure, shortened: as §2
# SC27B = experiment: as above; conditions: P. falciparum in erythrocytes, SYBR Green DNA, 72 h; series mostly up to 28.7 µM
# Procedure, shortened: as §2
# TAB109 = experiment: as above; conditions: P. falciparum in erythrocytes, SYBR Green DNA, 72 h; series mostly up to 28.7 µM
# Procedure, shortened: as §2
# TAB113 = experiment: as above; conditions: P. falciparum in erythrocytes, SYBR Green DNA, 72 h; series mostly up to 28.7 µM
# Procedure, shortened: as §2
# TAB165 = experiment: as above; conditions: P. falciparum in erythrocytes, SYBR Green DNA, 72 h; series mostly up to 28.7 µM
# Procedure, shortened: as §2
# Further: nearly all actives have a fitted effect of over 60% in size.
# Potency means the concentration at half of the fitted maximal effect.
smiles,measurement,setting,value
CC(CNC1CCCCC1)OC(=O)c1ccccc1 (centres undefined),max response,CRL-7250,-16.2%
same,max response,HEK293,-47.9%
same,max response,HaCat,-18.5%
CC1(C)OC[C@@H]2O[C@@]3(C(=O)O)OC(C)(C)O[C@H]3[C@@H]2O1,max response,CRL-7250,-27.6%
same,outcome,HEK293,inactive
O=C1C(=O)c2ccccc2C(O)=C1C1CCC(c2ccc(Cl)cc2)CC1 (centres undefined),Potency,PC26,5.7 nM (active)
same,Potency,PC49,5 nM (active)
same,Potency,SC27B,0.7 nM (active)
same,Potency,TAB109,2.5 nM (active)
same,Potency,TAB113,2 nM (active)
same,Potency,TAB165,10 nM (active)
same,max response,CRL-7250,1.68%
same,max response,HEK293,0.597%
same,max response,HaCat,-2.46%
CCC(Cc1c(I)cc(I)c(N)c1I)C(=O)O (centres undefined),outcome,CRL-7250,inactive
same,outcome,HEK293,inactive
C[N+]12CCC(CC1)C(OC(=O)C(O)(c1ccccc1)c1ccccc1)C2 (centres undefined),max response,CRL-7250,3.27%
same,max response,HEK293,-6.95%
same,max response,HaCat,-16.2%
NC(=S)N/N=C/c1cccnc1,Potency,PC26,inactive
same,Potency,PC49,inactive
same,Potency,SC27B,inactive
same,Potency,TAB109,inactive
same,Potency,TAB113,inactive
same,Potency,TAB165,inactive
same,max response,CRL-7250,-6.1%
same,max response,HEK293,-29.1%
same,max response,HaCat,1.46%
Cc1ccc(-c2ncc(Cl)cc2-c2ccc(S(C)(=O)=O)cc2)cn1,max response,CRL-7250,-1.19%
same,max response,HEK293,4.1%
same,max response,HaCat,-27.8%
CCCCN1C[C@H](O)[C@@H](O)[C@H](O)[C@H]1CO,max response,CRL-7250,-12.1%
same,max response,HEK293,-7.96%
same,max response,HaCat,-19.6%
CC(=O)OCC1=C(C(=O)O)N2C(=O)[C@@H](NC(=O)CSc3ccncc3)[C@H]2SC1,max response,CRL-7250,-1.6%
same,max response,HEK293,4.22%
same,max response,HaCat,0.118%
CCN(CC)CCNC(=O)c1cc(Br)c(N)cc1OC,Potency,PC26,inactive
same,Potency,PC49,inactive
same,Potency,SC27B,inactive
same,Potency,TAB109,inactive
same,Potency,TAB113,inactive
same,Potency,TAB165,inactive
same,max response,CRL-7250,3.66%
same,max response,HEK293,-7.62%
same,max response,HaCat,-11.9%
C[C@H]1O[C@@H](O[C@H]2CC[C@@]3(C)[C@H](CC[C@@H]4[C@@H]3C[C@@H](O)[C@]3(C)[C@@H](C5=CC(=O)OC5)CC[C@]43O)C2)C[C@H](O)[C@@H]1O[C@H]1C[C@H](O)[C@H](O[C@H]2C[C@H](O)[C@H](O[C@@H]3O[C@H](CO)[C@@H](O)[C@H](O)[C@H]3O)[C@@H](C)O2)[C@@H](C)O1,Potency,CRL-7250,211 nM (active)
same,Potency,HEK293,188 nM (active)
same,Potency,HaCat,596 nM (active)
Cc1cc(C)cc(OCC2CNC(=O)O2)c1 (centres undefined),Potency,PC26,inactive
same,Potency,PC49,inactive
same,Potency,SC27B,inactive
same,Potency,TAB109,inactive
same,Potency,TAB113,inactive
same,Potency,TAB165,inactive
same,max response,CRL-7250,2.93%
same,max response,HEK293,3.06%
same,max response,HaCat,-13.4%
O=[N+]([O-])c1ccc(/C=N\O)o1,max response,CRL-7250,-1.03%
same,max response,HEK293,-8.88%
same,max response,HaCat,1.07%
C[C@]12CCC(=O)C=C1C=C[C@@H]1[C@@H]2CC[C@@]2(C)[C@H]1CC[C@@]21CCC(=O)O1,Potency,CRL-7250,7500 nM (active)
same,Potency,HEK293,9440 nM (active)
CCCCc1cc2ccccc2c(OCCN(C)C)n1,Potency,PC26,inactive
same,Potency,PC49,inactive
same,Potency,SC27B,inactive
same,Potency,TAB109,inactive
same,Potency,TAB113,inactive
same,Potency,TAB165,inactive
same,max response,CRL-7250,-9.77%
same,Potency,HEK293,18800 nM (active)
same,outcome,HaCat,inactive
O=C1[C@H](CC[C@H](O)c2ccc(F)cc2)[C@@H](c2ccc(O)cc2)N1c1ccc(F)cc1,max response,CRL-7250,1.5%
same,outcome,CRL-7250,inactive
same,max response,HaCat,-6.94% and -19.1%
C[C@@]12C(=O)OC(=O)[C@]1(C)C1CCC2O1,Potency,CRL-7250,2990 nM (active)
same,Potency,HEK293,7500 nM (active)
CC(=C(CCOC(=O)C(C)C)SSC(CCOC(=O)C(C)C)=C(C)N(C=O)Cc1cnc(C)nc1N)N(C=O)Cc1cnc(C)nc1N,max response,CRL-7250,0.406%
same,max response,HEK293,-4.89%
same,outcome,HaCat,inactive
CCN[C@@H]1C[C@H](N)[C@@H](OC2OC(CN)=CCC2N)[C@H](O)[C@H]1O[C@H]1OC[C@](C)(O)[C@H](NC)[C@H]1O (some centres undefined),max response,CRL-7250,0.244%
same,outcome,HEK293,inactive
NS(=O)(=O)c1cc2c(cc1Cl)NC(CC1CCCC1)NS2(=O)=O (centres undefined),max response,CRL-7250,-2.46%
same,max response,HEK293,-7.58%
same,max response,HaCat,-5.14%
COc1ccc(CCN(C)CCCN2CCc3cc(OC)c(OC)cc3CC2=O)cc1OC,Potency,PC26,inactive
same,Potency,PC49,inactive
same,Potency,SC27B,inactive
same,Potency,TAB109,inactive
same,Potency,TAB113,inactive
same,Potency,TAB165,inactive
same,max response,CRL-7250,-0.711%
same,outcome,HEK293,inactive
same,max response,HaCat,-7.19%
C=C[C@H]1CN2CC[C@H]1C[C@@H]2[C@@H](O)c1ccnc2ccc(OC)cc12,max response,CRL-7250,-2.42%
same,max response,HEK293,-4.02%
same,max response,HaCat,-4.58%
CC(C)(C)NCC(O)COc1cccc2c1C[C@H](O)[C@H](O)C2 (some centres undefined),outcome,CRL-7250,inactive
same,max response,HEK293,-3.77%
same,outcome,HaCat,inactive
Nc1nc(Cl)nc2c1ncn2[C@@H]1O[C@H](CO)[C@@H](O)[C@@H]1F,Potency,CRL-7250,596 nM (active)
same,Potency,HEK293,1500 nM (active)
same,Potency,HaCat,1060 nM (active)
CC[C@]12CCCN3CCc4c(n(c5ccccc45)C(=O)C1)[C@@H]32,max response,CRL-7250,2.69%
same,Potency,HEK293,7500 nM (active)
same,max response,HaCat,-22.7%
CC(O)Cn1cnc2c1c(=O)n(C)c(=O)n2C (centres undefined),max response,CRL-7250,2.85%
same,max response,HEK293,1.15%
same,max response,HaCat,-17.4%
OC[C@H]1O[C@@H](Oc2ccc(O)cc2)[C@H](O)[C@@H](O)[C@@H]1O,max response,CRL-7250,-17%
same,max response,HEK293,-74.1%
CCN1CCN(C(=O)N[C@@H](C(=O)N[C@@H]2C(=O)N3C(C(=O)O)=C(CSc4nnnn4C)CS[C@H]23)c2ccc(O)cc2)C(=O)C1=O,max response,CRL-7250,3.23%
same,max response,HEK293,-4.75%
same,max response,HaCat,-2.57%
